A selection: hits, their analogues and other compounds. The true share with any hit is near 7%.
ADAM10 inh: inhibitors of human ADAM10; inhibition, % at 7 µM; O14672; actives 0.62% (n = 370,000); recombinant ADAM10, EDANS/DABCYL FRET peptide cleavage, 3 h;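 active = inhibition above a per-campaign cutoff equal to the mean of compounds falling between control-based bounds plus 3 SD, cut at about 20% in these data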
ADAM17 inh: inhibitors of human ADAM17. P78536. inhibition, % at 6.95 µM. recombinant ADAM17, EDANS/DABCYL FRET peptide cleavage. actives 0.83% (n = 370,000);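 active = inhibition above the mean of compounds lying between control limits plus 3 SD, set per campaign, cut at about 8.5% in these data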
proKLK7 act: activators of human kallikrein-7 zymogen. purified proKLK7, EDANS-DABCYL substrate fluorescence; 100% is mature enzyme control, 0% vehicle. AID 652039. actives 0.9% (n = 370,000). activation, % at 7 µM;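 active = activation above the mean of all tested compounds plus 3 SD, computed per campaign excluding outliers beyond control limits, cut at about 13% in these data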
AHR activator: activators of human aryl hydrocarbon receptor; P35869; AHR-responsive luciferase reporter cells, luminescence; activation, % at 5 µM; actives 2.5% (n = 320,000); AID 2796; in the data active = activation above about 47%
Target sequence (P35869 whole entry, looked up): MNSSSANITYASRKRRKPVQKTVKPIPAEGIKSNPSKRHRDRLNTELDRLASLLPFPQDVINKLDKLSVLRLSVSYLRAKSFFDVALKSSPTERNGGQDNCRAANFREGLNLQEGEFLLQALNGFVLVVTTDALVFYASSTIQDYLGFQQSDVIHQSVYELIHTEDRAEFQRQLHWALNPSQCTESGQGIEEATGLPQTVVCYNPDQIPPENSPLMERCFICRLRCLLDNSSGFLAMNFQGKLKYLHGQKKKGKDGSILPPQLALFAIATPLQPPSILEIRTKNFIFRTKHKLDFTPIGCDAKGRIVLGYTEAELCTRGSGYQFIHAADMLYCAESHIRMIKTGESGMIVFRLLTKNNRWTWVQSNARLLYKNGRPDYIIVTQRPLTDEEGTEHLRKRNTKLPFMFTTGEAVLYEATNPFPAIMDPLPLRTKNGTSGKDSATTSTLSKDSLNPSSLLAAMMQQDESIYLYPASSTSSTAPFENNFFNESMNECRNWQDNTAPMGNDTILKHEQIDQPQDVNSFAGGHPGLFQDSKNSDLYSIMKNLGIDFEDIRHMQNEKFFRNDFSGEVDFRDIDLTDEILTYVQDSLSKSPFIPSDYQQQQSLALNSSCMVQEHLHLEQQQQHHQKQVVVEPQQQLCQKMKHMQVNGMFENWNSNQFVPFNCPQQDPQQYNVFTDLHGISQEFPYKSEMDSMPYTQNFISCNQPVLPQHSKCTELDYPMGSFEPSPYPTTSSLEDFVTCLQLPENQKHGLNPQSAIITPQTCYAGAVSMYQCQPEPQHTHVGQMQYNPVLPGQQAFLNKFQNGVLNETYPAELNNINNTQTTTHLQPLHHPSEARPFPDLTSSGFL
rCAG binder: molecules binding r(CAG) RNA repeats | r(CAG) RNA repeat, TO-PRO-1 dye displacement fluorescence | inhibition, % at 3 µM | actives 1.3% (n = 370,000) | AID 651821;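 active = inhibition above the plate cutoff, the mean of all test compounds on that plate plus 3 SD, cut at about 35% in these data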;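 note: higher means more dye released from RNA so lower well fluorescence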
GRIN3A LBD mod: modulates the human NR3A ligand-binding domain; AID 1259313; NR3A LBD differential scanning fluorimetry, Tm shift; 0% = protein alone, 100% = glycine-bound protein; actives 2.5% (n = 340,000); Tm shift relative to glycine control, % at 25 µM;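 active = melting temperature shift of at least 10% of the positive control shift, at one fixed dose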
A number is an active result; - = inactive; . = not tested or not shown.

SMILES	ADAM10 inh	ADAM17 inh	proKLK7 act	AHR activator	rCAG binder	GRIN3A LBD mod
CCOC(=O)c1c(C)n(C)c2ccc(OC)c(NC(=O)CN3CCC(C(=O)OCC)CC3)c12	-	-	-	-	-	-
Cc1ccc([N+](=O)[O-])c(OCc2ncc(Cl)n2C)c1	-	-	-	55	-	-
CC(=O)Nc1ccc(Nc2nc(-c3cc4ccccc4oc3=O)cs2)cc1	-	-	-	.	-	-
COc1ccccc1/C=C/C(=O)Nc1cccnc1	-	-	-	58.0	-	-
Cc1c(C(=O)N/N=C/c2ccccc2)[nH]c2ccc(Cl)cc12	-	-	-	-	-	30.2
Cc1ccc2nc(SCC(=O)NCc3cccs3)[nH]c2c1	-	-	-	49	-	-
Nc1ccc(C(=O)Nc2ccc(Nc3ccncc3)cc2)c([N+](=O)[O-])c1	-	-	-	.	-	.
COc1ccc(-c2nc3ccccc3[nH]2)cc1	-	-	-	-	-	-
CCOC(=O)c1sc(N(Cc2ccccc2)C(=O)COC(=O)c2ccccc2O)nc1C	-	-	-	-	-	-
COC(=O)c1ccccc1NS(=O)(=O)c1ccc2c3c(cccc13)C(=O)N2	-	-	-	-	-	-
O=C(Nc1ccc(S(=O)(=O)Nc2ncccn2)cc1)C1CC(=O)N(c2ccc(Cl)cc2)C1 (configuration not stated)	-	-	-	-	-	-
Cc1cc(C)cc(NC(=O)Nc2ccc(NC(=O)c3ccccc3O)cc2)c1	-	-	-	-	-	25
O=C(NN1C(=O)C2C(c3ccccc3)C=CC(c3ccccc3)C2C1=O)c1ccccc1 (configuration not stated)	-	-	-	-	-	-
COc1ccc([N+](=O)[O-])cc1NC(=O)C1CCCCC1C(=O)O (configuration not stated)	-	-	-	-	-	18.0
Cc1nc2ccccc2n1CCN1CCOCC1	-	-	-	72	-	-
COc1cc(C(=O)Nc2nc(-c3ccc(Cl)cc3)c(C)s2)ccc1OCC(=O)Nc1ccc(F)cc1	-	-	-	-	-	18
Cc1ccc(S(=O)(=O)Nc2cc3c4c(c2)CCN4C(=O)CC3)cc1	-	-	-	-	-	-
COC(=O)C[C@H]1CC[C@@H]2[C@H](COc3ccc(NC(=O)C(C)C)cc3C(=O)N2C)O1	-	-	-	.	-	.
COc1cccc(C(=O)N2CCN(c3ccccn3)CC2)c1	-	-	-	-	-	-
COC(=O)C1CN(C2CCCC2)CCS(=O)(=O)N1Cc1cn(Cc2ccc(Cl)cc2)nn1 (configuration not stated)	-	-	-	.	-	.
Cn1c(SCC(=O)Nc2cccc(F)c2)nc2c([nH]c3ccccc32)c1=O	-	-	-	-	-	29.5
CCC(=O)NC(=S)Nc1ccc(-c2nc3ccccc3s2)cc1	-	-	-	-	-	-
Cc1ccc(S(=O)(=O)C[C@@H]2OC[C@H](C(C)C)N2S(=O)(=O)c2ccc(C)cc2)cc1	-	-	-	.	-	.
S=C(Nc1ccccc1Cl)OCCN1CCCC12CCC(c1ccccc1)CC2 (configuration not stated)	-	-	.	.	.	.
CC(=O)Nc1nc(C)c(-c2csc(Nc3cccc(C(C)=O)c3)n2)s1	-	-	-	57	-	-
SMILES	ADAM10 inh	ADAM17 inh	proKLK7 act	AHR activator	rCAG binder	GRIN3A LBD mod
O=[N+]([O-])c1cccc(S(=O)(=O)Nc2ccccn2)c1	-	-	-	.	-	.
COc1ccc(-c2nnc(SCC(=O)N/N=C\C=C/c3ccco3)n2-c2ccc(C)cc2)cc1	-	-	-	.	-	.
O=C(CCn1nnc(-c2cccs2)n1)N1CCCCC1	-	-	-	.	-	.
Fc1cccc(F)c1/C=C/c1ccc2ccccc2n1	-	-	-	48	-	-
O=S(=O)(Nc1c(O)ccc2ccccc12)c1ccccc1	-	-	-	54	-	-
Cn1nc(-c2ccc(Cl)cc2)c2cc(C(=O)NCC3CCCO3)sc21 (configuration not stated)	-	-	-	57	-	-
Cc1cccc(-c2noc(CCC(=O)N3CCN(c4cc(C)ccc4C)CC3)n2)c1	-	-	-	.	-	17
CCn1ncc(Br)c1C(=O)Nc1ccc(C(C)C)cc1	-	-	-	77	-	-
COCc1cc(N2CCN(C(=O)OC(C)(C)C)C[C@H]2C)ccc1N1CCN(Cc2ccccc2)[C@H](C)C1	-	-	-	.	-	.
O=C(O)c1ccc(-c2ccccn2)s1	-	-	-	-	-	-
COc1cccc(C(=O)Nc2cc(C(F)(F)F)ccc2Cl)c1	-	-	-	59.5	-	-
C[C@@H]1ON(C)[C@H]2C[C@H]3c4cc(N5CCN(C)CC5)ccc4CCN3C[C@@H]12	-	-	-	.	-	.
CCn1c(=O)n2n(c1=O)[C@]1(C=C(C)C2)CN(Cc2ccc(OC)cc2OC)C(NC(=O)c2ccccc2)=N1	-	-	.	.	.	.
CCOc1cc(-c2ccc(N)c(OCC)c2)ccc1N	-	-	-	50	-	-
Cc1cc(C)c2c(=O)[nH]c(SCc3ccc([N+](=O)[O-])cc3)nc2n1	-	-	-	-	-	-
CC(C)C[C@H]1COc2cccc(F)c2S(=O)(=O)N1C	-	-	-	.	-	.
Cc1nn(C(C)C(=O)Nc2ccc3c(c2)OCO3)c(C)c1[N+](=O)[O-] (configuration not stated)	-	-	-	76	-	-
O=Cc1ccc(OCc2nnsc2Cl)cc1	-	-	-	-	-	-
N#Cc1cccc(-c2csc(C(O)c3ccco3)n2)c1 (configuration not stated)	-	-	-	.	-	.
COC(=O)[C@]12C[C@H](CC(=O)NCc3cccs3)C(=O)N(Cc3ccco3)C1=C[C@H](C(C)C)O[C@@H]2C1CC1	-	-	-	.	-	.
c1ccc(-c2nc(NC3CCCC3)c3ccccc3n2)cc1	-	-	-	53.4	-	-
O=CN/C=C/c1cccc(O)c1	-	-	-	.	-	14
CCCCN1CC(COCc2ccccc2)Oc2cccc(Oc3ccc(SC)c(C)c3)c2S1(=O)=O (configuration not stated)	-	-	-	.	-	.
COC(=O)c1ccccc1NC(=O)CSc1nnc(C(CO)NC(=O)c2ccccc2Cl)n1C (configuration not stated)	-	-	-	-	-	-
O=C(Nc1cc(S(=O)(=O)Nc2ccc(Cl)cc2)ccc1N1CCCCC1)c1ccc(F)cc1Cl	-	-	-	-	-	21
SMILES	ADAM10 inh	ADAM17 inh	proKLK7 act	AHR activator	rCAG binder	GRIN3A LBD mod
CCOC(=O)c1ccc(NC(=O)Nc2ccc3c(c2)OCCO3)cc1	-	-	-	-	-	14.2
COc1cc(/C=N/NC(=O)c2nnn(-c3nonc3N)c2C(C)C)ccc1OCc1ccccc1	-	-	-	-	-	34.7
COc1cc(-c2nnc(SCC(=O)c3ccc(C)cc3)o2)cc(OC)c1OC	-	-	-	-	-	11
COc1ccc(C(=O)NC(=S)NNC(=O)c2cnccn2)cc1	-	-	-	-	-	-
O=C(CSc1nc2ccccc2[nH]1)NCc1ccc2c(c1)OCO2	-	-	-	54.8	-	-
COc1cccc(CN(CCC(C)C)S(=O)(=O)c2cc(Br)ccc2Br)c1	-	-	-	.	-	15.4
